Compound activity: PubChem BioAssay, National Center for Advancing Translational Sciences (NCATS)
Only some compounds are listed: those with a hit (about 17% of all), similar ones and a draw of the others.
TDP1 cell CPT = DT40-hTDP1 cell growth loss with CPT; hit rate 12% among 420,000; Potency, µM (top dose mostly 46.2 µM), inactives show at the highest dose activity change, negative = growth inhibition, most hits filed as inhibitors; chicken DT40 Tdp1-/-;hTDP1 cells + 20 nM CPT, ATP luminescence, 48 h; note: % is set by controls: 0 for no effect and ±100 for the full control effect; nearly all actives have a fitted effect of over 55% in size
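Chicken DT40 Tdp1-/- cells stably complemented with human TDP1 were seeded at 400 cells/well in medium containing 20 nM camptothecin, exposed to pin-transferred compounds, and grown at 37 °C for at least 48 hr. Viability was read as ATP luminescence.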
DT40 TDP1 no CPT = qHTS for Inhibitors of human tyrosyl-DNA phosphodiesterase 1 (TDP1): qHTS in cells in absence of CPT; hit rate 15% among 420,000; Potency, µM (doses to about 46.2 µM), for inactives: top-dose activity change, negative = growth inhibition, most hits filed as inhibitors; DT40 Tdp1-/- hTDP1 cells, no CPT, ATP luminescence, 48 h; note: % is set by controls: 0 for no effect and ±100 for the full control effect; nearly all actives have a fitted effect of over 55% in size
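Compound effects on proliferation are scored in DT40 Tdp1-/-;hTDP1 cells in the absence of CPT. ATP levels (CellTiter-Glo luminescence) are recorded after a ≥48 hr, 37 °C incubation.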
TGFb inhibitor = inhibitors of TGF-b signaling | AID 588855 | hit rate 1.2% among 410,000 | Potency, µM (series often up to 46.1 µM), without a hit: top-dose activity, negative = inhibition, most hits filed as inhibitors | HepG2 CAGA-GFP TGF-b/SMAD3 reporter, GFP fluorescence, 18 h; TGF-beta stimulated, 500 pg/mL final; note: % is set by controls: 0 for no effect and ±100 for the full control effect; nearly all actives have a fitted effect of over 65% in size
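HEPG2 CAGA-GFP cells (1000/well, DMEM with 1% FBS) were pre-incubated 2 h at 37 degrees C, given compound by pin tool, then stimulated with TGF-beta at 500 pg/mL final for 18 h before per-cell GFP fluorescence imaging.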
HT1080 IDH1KD tx = kills HT-1080 cells with IDH1 knockdown; hit rate 2% among 360,000; HT-1080 IDH1 knockdown viability, ATP luminescence, 48 h; Potency, µM (doses to about 46.1 µM), for the others: at the highest dose activity, negative = toxicity, actives largely listed as cytotoxic;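 note: 0% = DMSO wells and -100% = cell-free medium wells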
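Cytotoxicity counter-line: IDH1KD HT-1080, 48 h, CellTiter-Glo. Curves classed by r2, magnitude and activity.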
HepG2 tox = kills HepG2 cells in TGF-b inhibitor counter-screen. hit rate 0.76% among 410,000. HepG2 CAGA-GFP viability, ATP luminescence, 18 h. AID 588856. Potency, µM (titrated, usually from 46.1 µM), inactives show top-dose activity change, negative = cytotoxicity, usual class: cytotoxic
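HepG2 CAGA-GFP cells (1000/well, DMEM with 1% FBS) received compound, then TGF-beta at 500 pg/mL final, and were incubated 18 hours at 37 degrees C. Viability was read by CellTiter-Glo luminescence. Media-only wells were set as complete cell-killing and DMSO as no toxicity.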
HT1080-NT tox = kills 2HG-producing HT-1080-NT fibrosarcoma cells; hit rate 1.6% among 360,000; HT-1080-NT fibrosarcoma viability, CellTiter-Glo ATP luminescence, 48 h; Potency, µM (top dose mostly 46.1 µM), inactives show top-dose activity, negative = less viability, most hits filed as cytotoxic;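 note: NT is the 2HG producing partner of a matched IDH1 knockdown line; 0% = DMSO-treated cells and -100% = media-only wells without cells; nearly all actives have a fitted effect of over 55% in size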
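Fibrosarcoma NT cells, 750 per well in 5% FBS RPMI, were exposed to compound for 48 hours. Viability: CellTiter-Glo luminescence.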
An asterisk follows results filed as active; ? = inconclusive; / = no result given; [ ] = another dose, or the depositor's remark. Calls come from the whole dose curve; as a rule, active = well fitted curve in the direction sought with a large enough effect; inconclusive = small, poorly fitted or top-dose-only effect, or another doubt; inactive = no such curve, though single readings can be large; an effect the other way counts as inactive or inconclusive. Potency is the fitted concentration of half-maximal effect.

SMILES	TDP1 cell CPT	DT40 TDP1 no CPT	TGFb inhibitor	HT1080 IDH1KD tx	HepG2 tox	HT1080-NT tox
Cc1cc(C)nc(NC(=O)c2c(-c3ccccc3Cl)noc2C)c1	?	20.6µM*	?	7.3%	-10.0%	2.5%
Cc1nc(NC(=S)NC(=O)c2ccccc2)sc1C	4.6%	?	-29.8%	5.2%	-14.7%	-1.7%
C/C(=N\NC(=O)c1cccc(N/N=C(\C)c2ccccc2)c1)c1ccccc1	-0.8%	?	19.1%	?	19.7%	?
CN1CCN(C(=O)CSc2nc3ccc(NC(=O)c4ccccc4F)cc3s2)CC1	?	?	-28.2%	9.8%	-27.5%	-13.2%
COc1ccc(CC(=O)N/N=C/c2cccn2-c2ccc([N+](=O)[O-])cc2)cc1OC	16.4µM*	14.6µM*	-3.2%	3.8%	-6.7%	-0.1%
O=S(=O)(NCCCCNS(=O)(=O)c1ccc(F)cc1)c1ccc(F)cc1	-13.5%	?	0.0%	-9.7%	-64.7%	-10.5%
O=C(Nc1cccc([N+](=O)[O-])c1)c1ccc([N+](=O)[O-])o1	1.84µM*	3.66µM*	?	?	-63.3%	?
Cc1ccccc1-c1ncc(CN2CCN(C3CCCC3)C(CCO)C2)cn1 (stereo not drawn)	-10.4%	-10.5%	0.1%	-0.9%	-0.5%	2.9%
COc1cc(OC)c(NC(c2nnc(-c3ccccc3)o2)c2ccc(F)cc2Cl)cc1Cl (stereo not drawn)	?	18.4µM*	-40.3%	/	-10.0%	/
Cc1cc(C(=O)CSc2n[nH]c(N)n2)c(C)n1-c1ccc2c(c1)OCO2	?	23.1µM*	?	-12.2%	-42.7%	-3.4%
O=C(c1cc(-c2ccco2)nc2ccccc12)N1CCN(c2ccc(F)cc2)CC1	20.6µM*	13µM*	?	0.8%	-16.2%	-4.5%
COc1cc(-c2nc(-c3ccccc3)c(-c3ccc(F)cc3)[nH]2)cc2c1OCO2	?	?	?	-9.7%	-29.4%	-6.5%
Cc1nc(-c2ccc(NC(=O)c3ccco3)cc2)cs1	13µM*	?	-13.3%	?	-62.7%	?
CSc1cccc(NS(=O)(=O)c2ccc3[nH]cc(C(=O)N4CCCCCC4)c(=O)c3c2)c1	-23.1%	-10.8%	-28.7%	/	-5.5%	/
Cn1nnc2c(N3CCN(c4cccc(Cl)c4)CC3)ncnc21	?	4.11µM*	1.5%	/	1.5%	/
O=[N+]([O-])c1ccc(CN2CC(N3CCC(Cc4ccccc4)CC3)CS2(=O)=O)cc1 (stereo not drawn)	16.4µM*	16.4µM*	?	-5.7%	-38.2%	-8.7%
O=C(O)c1ccccc1-n1c(-c2ccccc2)cc2c1CCCC2=O	-11.9%	-6.2%	-9.5%	-0.6%	5.3%	5.3%
Cc1onc(-c2ccccc2Cl)c1C(=O)Nc1ccccc1	11.6µM*	?	2.7%	-4.2%	-40.2%	-2.6%
CN(C(=O)C=Cc1ccccc1)c1ccccc1	-5.4%	-22.7%	-3.5%	8.8%	-9.0%	4.2%
COC(=O)c1cc(CC(=O)c2ccc(O)cc2O)c(C)o1	-23.8%	-13.7%	10.9%	?	-1.3%	-7.1%
Cc1cc(C)cc(C(=O)N(C)[C@H](Cc2ccc(-c3ccccc3)cc2)C(=O)N[C@@H](Cc2c[nH]c3ccccc23)C(=O)O)c1	0.4%	-24.7%	/	/	/	/
CCOC(=O)c1c(C)c(-c2ccccc2)n(CC(=O)Nc2cc(C)ccc2OC)c1C	?	18.4µM*	-16.7%	/	-0.7%	/
CN(C)c1cccc2c1c(NC(=O)Nc1ccc(Cl)cc1Cl)nn2C	-21.3%	-25.6%	-0.8%	0.1%	9.2%	4.8%
Cc1cccc(-c2c3c(=O)n(C)c(=O)n(C)c3cn2-c2cc(N)c(Cl)cc2Cl)c1	5.8µM*	3.66µM*	?	/	-21.8%	/
COC1CCCN(C(=O)c2cccc(OC3CCN(S(C)(=O)=O)CC3)c2)C1 (stereo not drawn)	-13.9%	25.8%	3.2%	0.0%	-17.5%	1.7%
SMILES	TDP1 cell CPT	DT40 TDP1 no CPT	TGFb inhibitor	HT1080 IDH1KD tx	HepG2 tox	HT1080-NT tox
O=C(Nc1cc(Cl)ccc1N1CCOCC1)C1CC1	-4.4%	-13.1%	9.2%	8.6%	-14.6%	8.7%
Cn1cc(/C=C/c2cc[n+](C)cc2)c2cc(Cl)ccc21	0.651µM*	0.731µM*	102.3%	?	-6.3%	-14.9%
CCc1cc2cc(C)ccc2nc1SCC(=O)N1CCN(C(=O)c2ccco2)CC1	13µM*	20.6µM*	?	-2.8%[9.24 µM]	-33.0%	-10.1%
O=C(NCCSCc1ccccc1)c1cc(S(=O)(=O)N2CCOCC2)ccc1F	11.6µM*	?	?	-3.2%	-2.3%	-0.8%
CC1(C)CC(=O)C(C(c2cc([N+](=O)[O-])ccc2Cl)C2C(=O)CC(C)(C)CC2=O)C(=O)C1	?	5.8µM*	-11.8%	5.4%	7.4%	-1.8%
O=C(NCCCN1CCN(c2ccccc2F)CC1)c1ccc2nc(CCc3ccccc3)oc2c1	20.6µM*	14.6µM*	?	/	11.2µM*	/
O=S(=O)(c1ccc(N2CCC(c3ccc(Cl)cc3)=N2)cc1)N(CCO)CCO	?	?	?	-28.6%	20µM*	-20.5%
COc1cc(Cl)ccc1NC(=O)COc1ccccc1C(=O)N1CCN(c2ccc(O)cc2)CC1	23.1µM*	23.1µM*	-8.8%	-20.8%	-4.2%	-21.0%
CC1(C)CC(=O)C(N=Nc2ccc(C(F)(F)F)cc2[N+](=O)[O-])=C(O)C1	29.1µM*	23.1µM*	12.6µM*	12.4%	-57.2%	11.4%
O=C(Cc1ccccc1[N+](=O)[O-])NCCCN1CCOCC1	16.6%	-0.8%	7.0%	18.8%	3.7%	20.1%
Cc1nc(N2CCN(C(=O)c3cccs3)CC2)c2c3c(sc2n1)CCCC3	?	?	-23.4%	?	-4.2%	-29.9%
O=C(CCc1ccccc1)NNC(=S)NC(=O)c1ccc(Cl)cc1	?	23.1µM*	?	?	-18.9%	?
COc1cc(C(=O)N2CCc3c([nH]c4ccccc34)C2c2ccc(C)cc2)cc(OC)c1OC (stereo not drawn)	16.4µM*	?	?	/	-25.9%	/
COc1ccc(Cl)cc1-c1cc(C(=O)NCc2cc(C(F)(F)F)cc(C(F)(F)F)c2)[nH]n1	?	14.6µM*	-22.6%	?	-46.4%	20.6µM*
CCc1cc(C(c2ccccn2)N2CCN(C)CC2)c(NC(=O)c2ccccc2)s1 (stereo not drawn)	?	?	-20.0%	-8.0%	1.1%	-7.5%
